Only some compounds are listed: those with a hit (about 2.9% of all), similar ones and a draw of the others.
EPAC2 ant val – human EPAC2 antagonism, validation | Potency, µM (titrated, usually from 112 µM), hits mostly inhibitors | hit rate 1.7% among 16,000 | AID 1645886 | EPAC2 Rap1B BODIPY-GDP exchange, fluorescence; also: nearly all actives have a fitted effect of over 40% in size
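Fluorescent exchange read-out: 100 nM EPAC2 with 250 nM RAP1B–BODIPY-GDP and 50 uM GDP; BODIPY-GDP release lowers fluorescence. Read at 480/540 nm every 5 min for 30 min at room temperature; normalized to 6.5 mM cAMP.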
EPAC1 agonist – human EPAC1 agonism, validation; EPAC1 Rap1b BODIPY-GDP exchange, fluorescence; Potency, µM, hits mostly activators; hit rate 1% among 16,000; AID 1645883; also: nearly all actives have a fitted effect of over 70% in size
Hits are given with their value; - = inactive; ? = inconclusive; ! = a repeat was not active. Calls follow the shape of the dose curve; as a rule, active = well fitted curve in the direction sought with a large enough effect; inconclusive = small, poorly fitted or top-dose-only effect, or another doubt; inactive = no such curve, though single readings can be large; an effect the other way counts as inactive or inconclusive.

SMILES | EPAC2 ant val | EPAC1 agonist
Cc1ccc2nc(CNC(=O)c3cc(NC(=O)c4ccccc4)cc4ncn(C5CCCC5)c34)cn2c1 | - | ?
COC(=O)[C@H]1[C@H]2C[C@@H]3c4[nH]c5cc(OC)ccc5c4CCN3C[C@H]2C[C@@H](OC(=O)COc2ccc(OC)cc2)[C@@H]1OC | - | -
CC(C)=CCc1c(O)cc(C)oc1=O | - | -
COc1cccc(Cn2c(=O)c(-c3cn(C)c4ccccc34)nc3cnc(N4CCNCC4)nc32)c1 | 79.4µM | ?
O=C(c1cnccn1)N1CCC[C@@]2(CCN(c3cccc(-c4ccccc4)c3)C2)C1 | ? | 100µM
COc1ccc(-c2c(-c3ccc4c(c3)OCO4)noc2-c2ccsc2)cn1 | ? | -
Cc1cccc2nc(CNC(=O)CN3Cc4cc(Cl)ccc4OC(C)C3)cn12 (stereo not given) | - | -
COC(=O)c1cccc(C(=O)NCc2nc(-c3cccc(NC(=O)c4ccoc4C)c3)oc2C)c1 | - | -
C[N+]1(C)[C@@H]2CC(OC(=O)[C@H](CO)c3ccccc3)C[C@H]1[C@H]1O[C@@H]12 (stereo not given in full) | - | -
COCc1ccc(CN2CCOc3c(cc(-c4cc(C)c5cccc(OC)c5n4)cc3OC)C2)o1 | ? | -
CCC(=O)O[C@@H]1CC(=O)O[C@H](C)C/C=C/C=C/[C@H](O)[C@H](C)C[C@H](CC=O)[C@H](O[C@@H]2O[C@H](C)[C@@H](O[C@H]3C[C@@](C)(O)[C@@H](OC(=O)CC)[C@H](C)O3)[C@H](N(C)C)[C@H]2O)[C@H]1OC | - | -
CN(Cc1ccco1)c1nc(-c2ccccc2Cl)nc2ccccc12 | - | 100µM
CCCOC(=O)c1cc(O)c(O)c(O)c1 | - | -
O=S(=O)(O)c1cc(O)c2c(N=Nc3ccc(Nc4ccccc4)c4c(S(=O)(=O)O)cccc34)cc(S(=O)(=O)O)cc2c1 | ? | -
COc1ccc(C(=O)N2CCCC(c3nc(SCc4ccccn4)ncc3C)C2)cc1F (stereo not given) | ? | -
COc1cccc(-c2nc(NCc3ccccc3OC)c3ccccc3n2)c1 | - | ?
COc1ccc(OC)c(/C=C/c2nc3ccccc3nc2C)c1 | ? | 100µM
COc1ccc(O)c(CN2CCC3(CC2)c2ccccc2[C@@H](NC(=O)c2cccc(F)c2)[C@@H]3OC)c1 | - | -
O=C(Nc1ccc(Cl)cc1)Nc1ccc(Cl)c(Cl)c1 | ? | -
COC(=O)C[C@H]1c2ccc(C(F)(F)F)cc2S(=O)(=O)N1Cc1ccccc1 | 25µM | -
COc1ccc2[nH]cc(CCNc3ccnc(-c4ccc(N(C)C)cc4)n3)c2c1 | - | ?
COc1ccccc1-c1ccc2ncnc(N(C)Cc3ccco3)c2c1 | 50µM | ?
O=C(NCCN1CCOCC1)c1cnn(-c2nccc(-c3ccccc3C(F)(F)F)n2)c1C1CC1 | - | -
COc1cc(CNc2nc(C)c(-c3ccn(CC4CCCN(C)C4)n3)s2)ccc1F (stereo not given) | - | -
CC(=O)Oc1ccc2c(c1C(C)C)CCC1C(C)(C)CCC[C@@]21C (stereo not given in full) | - | 100µM
SMILES | EPAC2 ant val | EPAC1 agonist
C#C[C@]1(OC(C)=O)CC[C@H]2[C@@H]3CCC4=C[C@@H](OC(C)=O)CC[C@@H]4[C@H]3CC[C@@]21C | ? | 44.7µM!
CC(=O)N[C@@H](CC(=O)N[C@@H](CCC(=O)O)C(=O)O)C(=O)O | - | -
COc1ccc(-c2nc3cnc(N4CCNCC4)nc3n(Cc3cccc(OC)c3)c2=O)cc1 | - | ?
Cc1cc(C)c(S(=O)(=O)Nc2cccc(C(F)(F)F)c2)c(C)c1 | 40µM | -
Cc1[nH]c2ccccc2c1/C=C/c1nccc2ccccc12 | ? | -
C#CCN1C(C)=C(C(=O)OC)C(c2cccc([N+](=O)[O-])c2)C(C(=O)OCC)=C1C (stereo not given) | 44.7µM | -
Clc1ccc(C(c2ccccc2Cl)C(Cl)Cl)cc1 (stereo not given) | 14.1µM! | ?
CCCCCCCCCC[n+]1ccc(/C=C/c2c[nH]c3ccccc23)c2ccccc21 | - | -
COC(=O)c1ccc(-c2cccc3c2OC(CNC(=O)/C=C/c2ccc(OC)c(OC)c2)C3)nc1 (stereo not given) | - | -
COc1ccc(-c2oc3ccccc3c(=O)c2O)cc1OC | - | -
O=C(c1ccco1)N1CCC2(CCCN(c3cccc(-c4ccccc4)c3)C2)CC1 | - | ?
O=c1c(-c2cccs2)nc2cnc(Oc3ccccc3)nc2n1C1CC1 | - | -
COc1ccc2c(c1)OCC(Cc1ccc(OC)c(OC)c1)C2=O (stereo not given) | 44.7µM | ?
CN(C)c1ccc(/C=C/c2ccnc3c(Cl)cccc23)cc1 | - | 112µM
COc1cccc(Nc2ncc3nc(-c4ccc(F)cc4)c(=O)n(CCC#N)c3n2)c1 | - | 112µM
COc1cccc(OC)c1OCCNC[C@@H]1COc2ccccc2O1 | - | -
CCCCC/C=C\CCC(=O)N[C@H]1[C@H](Oc2c3cc4cc2Oc2ccc(cc2Cl)[C@@H](O[C@@H]2O[C@H](CO)[C@@H](O)[C@H](O)[C@H]2NC(C)=O)[C@@H]2NC(=O)[C@H](NC(=O)[C@@H]4NC(=O)[C@H]4NC(=O)[C@@H](Cc5ccc(c(Cl)c5)O3)NC(=O)[C@H](N)c3ccc(O)c(c3)Oc3cc(O)cc4c3)c3ccc(O)c(c3)-c3c(O[C@H]4O[C@H](CO)[C@@H](O)[C@H](O)[C@@H]4O)cc(O)cc3[C@@H](C(=O)O)NC2=O)O[C@H](CO)[C@@H](O)[C@@H]1O | - | -
CC(C)C[C@@H](COc1ccccc1)N1CCN(CCc2ccccc2)CCC1=O | 31.6µM | -
CN(C)Cc1ccccc1-c1ccc2ncnc(N(C)Cc3ccco3)c2c1 | - | -
Cc1c(C(=O)NCc2nccs2)cnn1-c1ncc2c(n1)-c1ccccc1CC2 | - | -
CCC(C)[C@H]1O[C@]2(C=C[C@@H]1C)C[C@@H]1C[C@@H](C/C=C(\C)[C@@H](O[C@H]3C[C@H](OC)[C@@H](O[C@H]4C[C@H](OC)[C@H](NC(C)=O)[C@H](C)O4)[C@H](C)O3)[C@@H](C)/C=C/C=C3\CO[C@@H]4[C@H](O)C(C)=C[C@@H](C(=O)O1)[C@]34O)O2 (stereo not given in full) | - | -
Cc1ccc(F)cc1S(=O)(=O)NCc1nc(N2CCCC2)c2cccc(C)c2n1 | - | -
CCCCCCC(=O)O[C@H]1CC[C@H]2[C@@H]3CCc4cc(O)ccc4[C@H]3CC[C@]12C | - | -
COC(=O)C[C@](O)(CCCC(C)(C)O)C(=O)O[C@@H]1C(OC)=CC23CCCN2CCc2cc4c(cc2[C@H]13)OCO4 (stereo not given in full) | - | -
O=C(CO)[C@@H](O)[C@H](O)[C@@H](O)C(=O)O | - | -
CC1c2ccccc2CN1NC(=O)c1ccc(Cl)c(S(N)(=O)=O)c1 (stereo not given) | - | -
CCn1ccnc1CC1COc2ccccc2O1 (stereo not given) | 35.5µM! | -

Screening data deposited in PubChem by National Center for Advancing Translational Sciences (NCATS).
